The source made the active and inactive calls.

A short description of this test: A549 lung cancer cell viability effects, profiling panel, resazurin fluorescence, 24 h, PK04 Diversity Set (AID 1171). Note: test concentration not given here. The settings on record: higher = more signal, called active from +8 up or from −8 down.
For the compound `O=C1O[C@@H](c2ccccc2)[C@@H](c2ccccc2)N2[C@@H](c3ccc(O)cc3)[C@]3(C(=O)Nc4ccc(C#CC5=CCCCC5)cc43)[C@@H](C(=O)NC[C@H](O)c3ccccc3)[C@H]12`, the z-score is -1.49 (inactive).
For `Cc1ccccc1C(O)C1C=CC2C(=O)N(C)C(=O)C2N1N(c1ccccc1)c1ccccc1` (stereo not given), the z-score is -0.191 (inactive).
Consider `CCOC(=O)[C@H]1[C@@H]2C(=O)N3CCC[C@H]3[C@H](O[Si](C(C)C)(C(C)C)C(C)C)[C@H]2C=C2CCN(S(=O)(=O)c3ccc(C)cc3)C[C@H]21`, for which the z-score was -0.742 (inactive).
On to `CC(CO)N1C(=O)[C@@H]2[C@H]3C(=O)OCC=C[C@H]3OC23C=CCN(C(C)(C)C)C(=O)[C@@H]13` (stereo not given in full), for which the z-score was -0.289 (inactive).
`O=C1C2C=CC(C(O)c3ccccc3)N(Nc3ccccc3F)C2C(=O)N1c1ccccc1` (stereo not given): the z-score was -0.412 (inactive).
As for `COCCOC(=O)N1C(=O)[C@@]2(c3cc(C#CC4=CCCCC4)ccc31)[C@H](c1ccc(O)cc1)N1[C@H](c3ccccc3)[C@H](c3ccccc3)OC(=O)[C@H]1[C@@H]2C(=O)N1CCN(c2ncccn2)CC1`, the z-score was 0.0994 (inactive).
As for `CC(C)C(=C=CC[C@H](O)c1cccc(OCCO)c1)C[C@H](O)c1cc(Cl)cc(Cl)c1O`, the z-score is 1.01 (inactive).
To `O=C(NCc1ccccc1)[C@@H]1c2ccccc2C(=O)N(Cc2ccccc2C(F)(F)F)[C@H]1c1ccc(CO)cc1` belongs -0.307 (inactive); to `CC(C)Cc1ccc(CN2CC[C@@H](NC(=O)Nc3ccccc3)C2)cc1`, -2.79 (inactive).
To `CCC(CC)C(O)C1C=CC2C(=O)N(c3ccccc3)C(=O)C2N1Nc1ccc(C(C)C)cc1` (stereo not given) belongs -1.32 (inactive).

The values are drawn from PubChem BioAssay.
